Measured values from PubChem BioAssay AID2023 (NMMLSC, 2009).
Where “and” joins values, the source holds several entries; their conditions need not be identical. Equal entries are not always repeated. The campaign covered roughly 320,000 compounds. About 1,100 (0.34%) were called active.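 The calls were made as follows: active = GFP response vs DMSO above a set limit, about the screen mean plus 3 SD (cut at about 150% in these data); inconclusive = under 70 cell events counted for the yeast strain; inactive = the rest.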 What follows is part of a selection rich in actives, with near analogues and random picks from the rest. Some structures have more than one record in an assay (separate samples or runs), and their calls can disagree.

Experiment: TOR pathway LAP4-GFP level changes – S. cerevisiae, multiplex flow cytometry, MLPCN library, primary screen (AID 2023)
Conditions: 3 h, at 10 µM, stronger effect = higher value, median GFP as percent of DMSO wells

Row | SMILES | GFP response vs DMSO
1 | CC(C)c1ccc(NC(=O)C2CCCN(S(=O)(=O)c3cccnc3)C2)cc1 (stereo not drawn) | 94.4% (inactive)
2 | CCCn1nc(C(=O)Nc2ccc3nc(C)sc3c2)c2ccccc2c1=O | 102% (inactive)
3 | CC(NC(=O)COc1cccnc1[N+](=O)[O-])c1ccc(Cl)cc1Cl (stereo not drawn) | 116% (inactive)
4 | Cc1cccc(NC(=S)N2CCCC(c3nc4ccccc4[nH]3)C2)c1 (stereo not drawn) | 93.9% (inactive)
5 | CCCCCCSc1ccc(-c2nc3ccc(Cl)cn3c2NCc2ccccc2)cc1 | 99.4% (inactive)
6 | CCCCN1C(=O)c2ccc(C(=O)Nc3ccc(S(=O)(=O)N(C)C)cc3)cc2C1=O | 93.7% (inactive)
7 | Cc1cc2ccccc2n1CCC(=O)O | 154% (active)
8 | CCOc1ccc(NC(=S)NC(=O)/C=C/c2ccc(OC)cc2)c([N+](=O)[O-])c1 | 95.5% (inactive)
9 | Cc1cccc(C)c1NC(=O)C(Cl)C(=O)c1ccccc1 (stereo not drawn) | 269% (active)
10 | Cc1ccc(C(CNC(=O)Nc2ccccc2)N2CCN(C)CC2)cc1 (stereo not drawn) | 102% (inactive)
11 | COC(=O)c1ccc(/C=C2/C(=O)Oc3ccccc32)cc1 | 93.2% (inactive)
12 | O=[N+]([O-])c1ccc(F)cc1Oc1nc(-c2cccnc2)nc2ccccc12 | 100% (inactive)
13 | Brc1ccc(Nc2c3c(nc4ncnn24)CCC3)cc1 | 103% (inactive)
14 | CC(C)(C)OC(=O)C[C@@H]1C/C=C\C[C@@H](CC(=O)N[C@H](CO)Cc2ccccc2)C(=O)NC[C@@H](c2ccccc2)OC1=O | 83% (inactive)
15 | COc1cnc(-c2ccccn2)nc1Oc1ccc(C(C)(C)C)cc1 | 107% (inactive)
16 | S=C1SCN(CCN2CCOCC2)CN1Cc1ccccc1 | 111% (inactive)
17 | O=c1[nH]c2ccccc2n2c(-c3ccccc3)nnc12 | 87.9% (inactive)
18 | CC1=NNC(=O)C1Cc1c(Cl)cccc1Cl (stereo not drawn) | 98.6% (inactive)
19 | CC(C)(C)Nc1nc(-c2ccccn2)nc2ccccc12 | 90.7% (inactive)
20 | Cc1cccc(Nc2nc3c(S(=O)(=O)c4ccccc4)nnn3c3ccccc23)c1C | 783% [may fluoresce green] (active)
21 | Cc1cccc(NC(=O)c2ccc([N+](=O)[O-])o2)c1 | 151% (active)
22 | Oc1c(Cl)cc(Cl)c(Cl)c1Cc1c(O)c(Cl)cc(Cl)c1Cl | 174% (active)
23 | C/C(N)=C(\C#N)C(=O)NCCc1ccccn1 | 87.1% (inactive)
24 | COc1ccc(N(CC(=O)NCC2CCCO2)C(=O)CCC(=O)Nc2nccs2)c(OC)c1 (stereo not drawn) | 91.8% (inactive)

Row | SMILES | GFP response vs DMSO
25 | C#CCOCCOCCOCCNc1nc(N2CCN(C(=O)CCCCCCCCCCNC(=O)Cn3cc(CCCCCN)nn3)CC2)nc(N2CCN(C(=O)CCCCCCCCCCNC(=O)[C@H](CO)n3cc(CCCSC)nn3)CC2)n1 | 118% (inactive)
26 | CCc1ccccc1NC(=O)c1cc(-c2ccc3c(c2)OCO3)on1 | 93.6% (inactive)
27 | CC(=O)Nc1ccc(N2C(=O)CC(Sc3nccc(C)n3)C2=O)cc1 (stereo not drawn) | 89.5% (inactive)
28 | Cc1ccc(NC(=O)N2CCSc3ccccc32)cc1 | 96.8% (inactive)
29 | O=C(CSc1ncn[nH]1)Nc1ccc(Br)cc1Br | 93.9% (inactive)
30 | Cc1cc(N)n2nc(-c3ccc(C(C)(C)C)cc3)cc2n1 | 77.9% (inactive)
31 | COc1ccc(Cl)cc1NC(=O)CN(C)C(=O)CCCc1c[nH]c2ccccc12 | 99.5% (inactive)
32 | Cc1ccc(N=Cc2c(O)cc(C)oc2=O)c(C)c1 | 100% (inactive)
33 | CC1(C)CC(=O)C2=C(C1)N=C1SCCC(=O)N1C2c1ccc(C(F)(F)F)cc1 (stereo not drawn) | 98.2% (inactive)
34 | COc1ccccc1CNC(=O)CNC(=O)c1cn(-c2ccccc2OC)c(=O)c2ccccc12 | 95.4% (inactive)
35 | Cc1ccc(CS(=O)Cc2ccc(C(=O)N3CCOCC3)o2)cc1 (stereo not drawn) | 103% (inactive)
36 | Cc1cccc([C@@H]2[C@@H]3C(=O)N(Cc4ccccc4)C(=O)[C@@H]3[C@]3(C)C(=O)N(c4ccc(Br)cc4)C(=O)N23)c1 | 98.8% (inactive)
37 | CN(c1ccccc1)S(=O)(=O)c1cc(C(=O)N2CCN(c3ncccn3)CC2)ccc1Cl | 91.2% (inactive)
38 | CCOCc1c(C(=O)N2CCN(Cc3ccc(Br)s3)CC2)oc2ccccc12 | 102% (inactive)
39 | CCCCC(=O)Nc1ccc2c(c1)C(=O)NC2=O | 107% (inactive)
40 | C/C(=N\NS(=O)(=O)c1ccc(Cl)cc1)c1ccc(NC(=O)c2ccco2)cc1 | 94.4% (inactive)
41 | COc1cccc(C(=O)c2cc3ccc(O)cc3oc2=O)c1 | 121% (inactive)
42 | CN(c1cccc(NC(=O)Nc2ccc(Cl)cc2)c1)S(C)(=O)=O | 107% (inactive)
43 | COc1ccccc1CNC(=O)CN1CCC(n2cnc3cc(F)ccc32)CC1 | 97.5% (inactive)
44 | CCOC(=O)c1cc2cc3ccccc3cc2oc1=O | 88.3% (inactive)
45 | Cc1cc(NC(=O)CN2C(=O)NC(CCc3ccccc3)C2=O)no1 (stereo not drawn) | 92.5% (inactive)
46 | Cn1ncc(N2CCN(S(=O)(=O)c3ccc(Br)cc3)CC2)c(Cl)c1=O | 170% (active)
47 | COc1ccc(CN2CN(C(C)C)CSC2=S)cc1 | 162% (active)
48 | Cc1cc2ccccc2n1CCNC(=O)COc1ccc2ccccc2c1 | 112% (inactive)

Row | SMILES | GFP response vs DMSO
49 | CC(C)CC1(C)NC(=O)N(CC(=O)Nc2ccc3c(c2)OCCO3)C1=O (stereo not drawn) | 95.9% (inactive)
50 | CCC(=C/c1sc2ccc3ccccc3c2[n+]1C)/C=C1\Sc2ccc3ccccc3c2N1C | 283% (active)
51 | Cc1ccn(-c2cccc(-n3ccc(C)n3)n2)n1 | 100% (inactive)
52 | C#CCOCCOCCOCCNc1nc(N2CCN(C(=O)CCCCCCCCCCNC(=O)[C@H]([C@@H](C)CC)n3cc(CCCCN=C(N)N)nn3)CC2)nc(N2CCN(C(=O)CCCCCCCCCCNC(=O)[C@H](CO)n3cc(CCCSC)nn3)CC2)n1 | 135% (inactive)
53 | O=C(CSc1ncnc2sccc12)N1CCN(C(=O)c2cccs2)CC1 | 107% (inactive)
54 | Cc1ccc(C(C[N+](=O)[O-])c2c(C)cc3ccccn23)cc1 (stereo not drawn) | 97.5% (inactive)
55 | COC(=O)c1ccc(N2CCOCC2)c(NC(=O)c2ccc(Br)o2)c1 | 84.3% (inactive)
56 | Cc1ccc(C(=O)CSc2ccccc2C(=O)O)cc1 | 104% (inactive)
57 | COc1ccc(C(=O)NC(=S)NNC(=O)c2c(-c3ccccc3)noc2C)cc1 | 102% (inactive)
58 | O=C(NCCc1csc(-c2ccccc2)n1)c1ccccc1F | 120% (inactive)
59 | O=C(Nc1nnc(-c2ccc(Cl)cc2)o1)c1ccccc1Br | 159% (active)
60 | O=C1CCN(CCCc2ccccc2)CCN1CCO | 109% (inactive)
61 | O=C(COc1cccnc1[N+](=O)[O-])Nc1ccc(Cl)cc1F | 178% (active)
62 | COc1ccc(OCc2cc(C(=O)N3CCCC3)no2)c2ccccc12 | 85.3% (inactive)
63 | CC(C)c1nc(SCC(=O)Nc2cccc(C(=O)O)c2)c2c3c(sc2n1)CCCC3 | 99.7% (inactive)
64 | Cc1onc(-c2ccccc2)c1C(=O)NNC(=S)NC(=O)c1ccc(F)cc1 | 102% (inactive)
65 | CCC(C)Sc1nnc(-c2c[nH]c3ccccc23)n1CCOC (stereo not drawn) | 90.4% (inactive)
66 | CC1=C/C(=N\OS(=O)(=O)c2ccccc2)C=CC1=O | 257% (active)
67 | O=c1[nH]c(SCc2cccc(F)c2)nc2ccccc12 | 108% (inactive)
68 | Cc1nc([N+](=O)[O-])nn1C12CC3CC(CC(Br)(C3)C1)C2 | 109% (inactive)
69 | O=C(O)Cc1csc(-c2cccc(Oc3ccccc3)c2)n1 | 110% (inactive) and 152% (active)
70 | COc1cc(C(=S)N2CCOCC2)cc(OC)c1OC(=O)c1ccc([N+](=O)[O-])cc1[N+](=O)[O-] | 91.2% (inactive)
71 | Cc1cc(=O)n2nc(N3CCCC(C(=O)NCc4ccc(Cl)cc4)C3)sc2n1 (stereo not drawn) | 92.3% (inactive)
72 | Cc1cc(NC(=O)CCN2CCN(Cc3ccccc3)CC2)ccc1Br | 83.3% (inactive)

Row | SMILES | GFP response vs DMSO
73 | CCc1c(C)c2ccc(OC3CCCCC3=O)cc2oc1=O (stereo not drawn) | 99.3% (inactive)
74 | CC12CN3CCN(CC(C3)/C1=N\NC(=O)c1ccccc1N)C2 | 102% (inactive)
75 | CN(C)c1nc(=Nc2cccc(Cl)c2)ss1 | 191% (active)
76 | C[C@H]1CC[C@]2(O[C@@H](CCO)C[C@@H](O)[C@@H]2O)O1 | 105% (inactive)
77 | O=[N+]([O-])c1ccc(S(=O)(=O)Nc2cccc(-c3ccc(N4CCCC4)nn3)c2)cc1 | 100% (inactive)
78 | CCOc1ccc(C(c2c(C)[nH][nH]c2=O)c2c(C)[nH][nH]c2=O)cc1OCC | 128% (inactive)
79 | Cc1cc(=O)n2nc(N3CCCC(C(=O)NCc4cccc(Cl)c4)C3)sc2n1 (stereo not drawn) | 92.2% (inactive)
80 | CC(=O)Nc1ccc(Nc2nc3c(S(=O)(=O)c4ccc(C)c(C)c4)nnn3c3ccccc23)cc1 | 89.9% (inactive)
81 | CCN(c1ccccc1)S(=O)(=O)c1cc2c(cc1C)n(C)c(=O)c(=O)n2C | 99.4% (inactive)
82 | O=C(O)C1OC(C(=O)O)C2C1C(F)(F)C2(F)F (stereo not drawn) | 99.4% (inactive)
83 | Cc1ccc(-c2nn(-c3ccccc3)cc2C(=O)NC2CCC(O)CC2)cc1 (stereo not drawn) | 94.9% (inactive)
84 | Oc1ccc(Br)cc1C=Nc1ccc2[nH]ncc2c1 | 93.5% (inactive)
85 | O=C(Nc1ccc2ccccc2c1)/C(=C/c1cccc(Br)c1)NC(=O)c1ccco1 | 91% (inactive)
86 | CCC(C)n1[nH]c(=O)cc1N (stereo not drawn) | 92.7% (inactive)
87 | COC(=O)Cn1cc(/C=C/[N+](=O)[O-])c2ccccc21 | 164% (active)
88 | COc1cc(F)c(C2=CC(=O)CC(C)(C)C2)cc1F | 118% (inactive)
89 | COc1ccccc1C(=O)Nc1ccc(OCc2nnc3c4ccccc4c(C)nn23)cc1 | 102% (inactive)
90 | Cc1ccc(C(=O)NCC(=O)NC2CC2)cc1 | 97.3% (inactive)
91 | CCn1c(/C=C/c2ccc([N+](=O)[O-])o2)nc2ccccc2c1=O | 358% (active)
92 | CN(C)CCc1c[nH]c2ccc(Cn3cncn3)cc12 | 119% (inactive)
93 | Cc1cc(=O)n2nc(N3CCCC(C(=O)NCCC4=CCCCC4)C3)sc2n1 (stereo not drawn) | 196% (active)
